{"source": "paper PMC4552634", "about": "“A New Set of Chemical Starting Points with Plasmodium falciparum Transmission-Blocking Potential for Antimalarial Drug Discovery” (PLoS ONE, 2015)", "note": "In all, about 13,000 compounds went through this assay and about 3,200 (25%) showed an effect of 50% or more. This is one part of the list."}
{"tested_on": "P. falciparum stage V gametocytes", "set-up": "BacTiter-Glo ATP luminescence viability of purified stage V gametocytes in 384-well plates, per cent inhibition versus DMSO", "settings": "48 h, 5 µM; inhibitor", "units": {"% Inhibition": "%"}}
{"smiles": "O=C(Nc1cccc(CN2CCCN(Cc3ccc(O)cc3)CC2)c1)c1ccc2ccccc2n1", "note": "[TCMDC-141860]", "% Inhibition": 34.74}
{"smiles": "C=C[C@]1(C)C[C@@H](OC(=O)NC(=O)CCCS(=O)(=O)c2nnc(C)s2)[C@]2(C)[C@H](C)CC[C@]3(CCC(=O)[C@H]32)[C@@H](C)[C@@H]1O", "note": "[TCMDC-140927]", "% Inhibition": 24.97}
{"smiles": "COc1ccc2nccc([C@@H](O)CN3CCC(NS(=O)(=O)c4cc(Br)c(Br)s4)CC3)c2c1", "note": "[TCMDC-141306]", "% Inhibition": 29.28}
{"smiles": "OC(CNCCCCCCNCC(O)c1ccc(Cl)c(Cl)c1)c1ccc(Cl)c(Cl)c1", "note": "(stereo not drawn) [TCMDC-141987]", "% Inhibition": 99.2}
{"smiles": "O=C(NC1CC1)c1ccc(Cn2c(SCc3cccc([N+](=O)[O-])c3)nc3ccccc3c2=O)cc1", "note": "[TCMDC-123577]", "% Inhibition": 43.52}
{"smiles": "CN1c2ccc([N+](=O)[O-])cc2C(C)(C)C12C=Cc1cc(Br)cc([N+](=O)[O-])c1O2", "note": "(stereo not drawn) [TCMDC-124178]", "% Inhibition": 98.03}
{"smiles": "NC1CCN(Cc2cccc(-c3ccc(-c4nc5ccc(F)cc5[nH]4)cc3)c2)C1", "note": "(stereo not drawn) [TCMDC-133853]", "% Inhibition": 40.4}
{"smiles": "CC(C)CN1CCCN(Cc2cccc(NC(=O)c3ccc(-c4ccccc4)cc3)c2)CC1", "note": "[TCMDC-141841]", "% Inhibition": -91.11}
{"smiles": "O=C(NC1CCC(CN2CCC(c3c[nH]c4ccccc34)CC2)CC1)[C@H]1Cc2ccccc2CN1", "note": "(stereo partly drawn) [TCMDC-140311]", "% Inhibition": 105}
{"smiles": "O=C(NCCCN(Cc1ccc(F)cc1)c1ccccn1)C(c1cc2ccccc2o1)N1CCN(C(c2ccccc2)c2ccccc2)CC1", "note": "(stereo not drawn) [TCMDC-141022]", "% Inhibition": 15.04}
{"smiles": "CS(=O)(=O)c1ccc(-c2cncc(Nc3cccc([N+](=O)[O-])c3)c2)cc1", "note": "[TCMDC-136669]", "% Inhibition": 44.65}
{"smiles": "Cc1nc2sccn2c1C(=O)NCCc1ccccc1Cl", "note": "[TCMDC-136538]", "% Inhibition": 1.524}
{"smiles": "Cc1c(Cl)cccc1S(=O)(=O)Nc1cccc(CCN2CCC(N3CCCCC3)CC2)c1", "note": "[TCMDC-134064]", "% Inhibition": 56.09}
{"smiles": "CC(CCON1C(N)=NC(N)=NC1(C)C)c1ccc(Cl)cc1", "note": "(stereo not drawn) [TCMDC-131721]", "% Inhibition": 15.12}
{"smiles": "COc1ccc(CC2(CO)CCN(Cc3ccc(O)c(Cl)c3)CC2)cc1", "note": "[TCMDC-124684]", "% Inhibition": -47.93}
{"smiles": "CCCCCOc1ccc(C(=NC)N(CCCCC)CCCCC)c2ccccc12", "note": "[TCMDC-137703]", "% Inhibition": 109.8}
{"smiles": "COc1ccc(S(=O)(=O)NC2CCN(c3ccc(C(F)(F)F)cc3NC(=O)OCC(C)C)CC2)cc1", "note": "[TCMDC-134275]", "% Inhibition": 14.87}
{"smiles": "COc1cc2nccc(Nc3cc(C)cc(O)c3)c2cc1OC.Cl", "note": "[TCMDC-138196]", "% Inhibition": -1.594}
{"smiles": "Cn1nc(-c2ccccc2F)c2cc(C(=O)NC3CCN(Cc4ccccc4)CC3)sc21", "note": "[TCMDC-123582]", "% Inhibition": 63.05}
{"smiles": "NCC(=O)Nc1cccc(Nc2nccc(-c3c(-c4cccc(NC(=O)c5ccccc5)c4)nn4ccccc34)n2)c1", "note": "[TCMDC-135671]", "% Inhibition": -11.23}
{"smiles": "CCC(CC)C(CC(=O)NC(C)(C)CCc1ccccc1OC)Nc1ccc(C#N)c2ccccc12", "note": "(stereo not drawn) [TCMDC-132308]", "% Inhibition": 3.423}
{"smiles": "O=C(NC1CCN(CC2(c3ccc(Cl)cc3)CCC2)CC1)c1cscn1", "note": "[TCMDC-124829]", "% Inhibition": 62.42}
{"smiles": "CCc1ccc(OCCCON2C(N)=NC(N)=NC2(C)C)cc1", "note": "[TCMDC-131321]", "% Inhibition": 2.956}
{"smiles": "CCOc1cc(C(=O)N[C@@H](Cc2ccccc2)[C@H](O)CNCc2cc(OC)cc(OC)c2)cc(N2CCCCS2(=O)=O)c1", "note": "[TCMDC-134524]", "% Inhibition": 22.64}
{"smiles": "CN(C)CCNCc1ccc(-c2ccc3c(Nc4ccc(Oc5ccccc5)cc4)ccnc3c2)o1", "note": "[TCMDC-138399]", "% Inhibition": 96.18}
{"smiles": "CC(C)CCNC(=O)[C@@H]1[C@H]2C(=O)N(C3CCCCC3)C(=O)[C@H]2[C@H]2C=C[C@@H]3C(c4ccc(C(C)(C)C)cc4)=NO[C@@H]3N21", "note": "[TCMDC-139763]", "% Inhibition": -31.5}
{"smiles": "Cc1cc(NCCc2ccccc2)nc(/N=C(\\N)Nc2cccc(Cl)c2)n1", "note": "[TCMDC-138364]", "% Inhibition": 54.32}
{"smiles": "Cc1cc(-c2ccnc(Nc3cccc(C#N)c3)n2)cc(C)c1O", "note": "[TCMDC-133719]", "% Inhibition": -73.96}
{"smiles": "CCCCOc1ccc(-n2c(Nc3ccccc3)nc3cc(S(N)(=O)=O)ccc32)cc1", "note": "[TCMDC-135489]", "% Inhibition": -3.968}
{"smiles": "COc1cccc(N(CCCN2C(=O)c3cccc4cccc(c34)C2=O)C(=O)c2ccccc2C)c1", "note": "[TCMDC-124157]", "% Inhibition": 34.34}
{"smiles": "CCCc1cc(Cc2cnc(N)nc2N)cc(CCC)c1OC", "note": "[TCMDC-137694]", "% Inhibition": -10.37}
{"smiles": "CC(C)(CN)c1nc(-c2ccc(Br)c(O)c2)c(-c2ccncc2)[nH]1", "note": "[TCMDC-140680]", "% Inhibition": -59.77}
{"smiles": "CC(Oc1c(C2CCN(CCCCNC(=O)c3ccc(-c4ccc(C#N)cc4)cc3)CC2)ccc2c1CCCC2)C(N)=O", "note": "(stereo not drawn) [TCMDC-134551]", "% Inhibition": 41.12}
{"smiles": "CCN(CC)CCCC(C)Nc1ccnc2ccc(OC)cc12.Cl.O", "note": "(stereo not drawn) [TCMDC-123888]", "% Inhibition": 15.61}
{"smiles": "CCc1ccc(-n2cc(C(=O)c3cc(Br)ccc3O)cc(C#N)c2=O)cc1", "note": "[TCMDC-125186]", "% Inhibition": 9.775}
{"smiles": "CN1CCN(CCNc2c3ccccc3nc3c2ccc2ccccc23)CC1", "note": "[TCMDC-137723]", "% Inhibition": 92.22}
